Counter-ions that a name gives are not always drawn. ± gives the standard deviation of the averaged measurements.
Tested on: Toxoplasma gondii RH (in HFF)
Assay: parasite growth relative to the screen mean (all compounds = 100%); higher = less inhibition of parasite growth
Details: 5 µM; 72 h; oxygen 21 %
Summary of the method: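 Parasite growth was reported relative to the screen mean. In that scale, the mean of all compounds equals 100%, and values are averaged over two screens. Compounds from 10 mM DMSO stocks were pin-transferred to 5 µM final onto confluent human foreskin fibroblasts in 96-well plates, infected within 2 h with RH β-Gal–GFP Toxoplasma (MOI 1:5) and grown 72 h at 21% O2, with parasite number read by a CPRG β-Gal assay against in-plate standard curves. Uninfected host-cell viability was checked with CellTiter-Blue.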

Row | SMILES | parasite growth [%]
1 | c1ccc2sc(C3(N4CCCCC4)CCCCC3)cc2c1 [BTCP maleate] | 64.9 ± 4.1
2 | COc1ccc(CNC(=O)/C=C/c2ccc3[nH]cc(CCN(C)C)c3c2)cc1 | 98.3 ± 31
3 | O=C1Nc2cc(Cl)c(Cl)cc2N2CCNCC12 (centres undefined) | 176 ± 7.8
4 | NC(C(=O)O)c1nn[nH]n1 (racemic) [(RS)-(Tetrazol-5-yl)glycine] | 146 ± 30
5 | c1ccc(C2CC2)c(OCC2=NCCN2)c1 [Cirazoline hydrochloride] | 91.7 ± 19
6 | CN1c2ccccc2C(NCCCCCCC(=O)O)c2ccc(Cl)cc2S1(=O)=O (centres undefined) [Tianeptine] | 98.7 ± 16
7 | COc1cc2c(cc1O)C(CCc1ccc(Cl)cc1)N(C)CC2 (centres undefined) | 58.7 ± 22
8 | CN1C[C@H](CNC(=O)OCc2ccccc2)C[C@@H]2c3cccc4c3c(cn4C)C[C@H]21 [Metergoline] | 71 ± 0.52
9 | O=C1CCCN1CC#CCN1CCCC1 [Oxotremorine sesquifumarate] | 92 ± 32
10 | N=C(NCc1ccc(Cl)cc1)SCCCc1c[nH]cn1 [Clobenpropit dihydrobromide] | 106 ± 11
11 | Cc1ccc2c(c1)C1(CCN(CCc3nc(-c4ccccc4)oc3C)CC1)OC(=O)N2 | 96.7 ± 3.8
12 | Oc1ccc2c3c1O[C@H]1c4c(c5ccccc5n4Cc4ccccc4)C[C@@]4(O)C(C2)N(CC2CC2)CC[C@]314 [N-Benzylnaltrindole hydrochloride] | < 0
13 | Cc1nnc2ccc(-c3cccc(C(F)(F)F)c3)nn12 | 126 ± 14
14 | CC(N)Cc1c[nH]c2ccc(O)cc12 (stereo not drawn) [α-Methyl-5-hydroxytryptamine maleate] | 144 ± 31

— the supplement of paper PMC4894684
